Screen size: about 5,500 compounds; about 2,000 (36%) were called active. About 18% were inconclusive and are not listed. Rule as the data show it: active = normalized growth mostly below about 0.91 (no sharp cut-off); inconclusive = no clear call, values can overlap the other calls; inactive = mostly above about 0.92. This is one part of the list.
Assay: chemical genetic growth profiling, strain panel (AID 1159580);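 also: tested at 20 µM; growth read once vehicle control cultures reached saturation at 30 °C; 1 = growth at the plate median or of vehicle wells; lower values mean less growth of the strain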
Details: growth OD

Measured: normalized growth

C[C@@H]1CC[C@@]23CCC4(C)[C@@](C=CC5[C@@]6(C)CC[C@H](O)C(C)(C)C6CC[C@]54C)(OC2=O)C3[C@H]1C (stereo partly drawn)
inactive: S. cerevisiae deletion strains, locus YJR043C, strain POL32, hits give low values 1 | S. cerevisiae deletion strains, locus YJR066W, strain TOR1, hits give low values 0.991 | S. cerevisiae deletion strains, locus YJR075W, strain HOC1, hits give low values 1.02 | S. cerevisiae deletion strains, locus YKL085W, strain MDH1 (second series), hits give low values 1 | S. cerevisiae deletion strains, locus YKL085W, strain MDH1, hits give low values 1 | S. cerevisiae deletion strains, locus YKL160W, strain elf1, hits give low values 1.01 | S. cerevisiae deletion strains, locus YKL190W, strain CNB1, hits give low values 1.01 | S. cerevisiae deletion strains, locus YKR001C, strain vps1, hits give low values 1.06 | S. cerevisiae deletion strains, locus YKR026C, strain gcn3, hits give low values 1.01 | S. cerevisiae deletion strains, locus YKR091W, strain srl3, hits give low values 1 | S. cerevisiae deletion strains, locus YLL001W, strain dnm1, hits give low values 1.02 | S. cerevisiae deletion strains, locus YLL026W, hits give low values 1 | S. cerevisiae deletion strains, locus YLL041C, strain sdh2, hits give low values 1 | S. cerevisiae deletion strains, locus YLR027C, strain aat2, hits give low values 1 | S. cerevisiae deletion strains, locus YLR039C, strain RIC1, hits give low values 1.09 | S. cerevisiae deletion strains, locus YLR058C, strain SHM2, hits give low values 1.02 | S. cerevisiae deletion strains, locus YLR102C, strain apc9, hits give low values 1.03 | S. cerevisiae deletion strains, locus YLR113W, strain HOG1, hits give low values 1.02 | S. cerevisiae deletion strains, locus YLR221C, strain rsa3, hits give low values 0.998 | S. cerevisiae deletion strains, locus YLR258W, strain gsy2, hits give low values 0.996 | S. cerevisiae deletion strains, locus YLR262C, strain YPT6 (second series), hits give low values 1.02 | S. cerevisiae deletion strains, locus YLR262C, strain YPT6, hits give low values 1.09 | S. cerevisiae deletion strains, locus YLR268W, strain sec22, hits give low values 1.03 | S. cerevisiae deletion strains, locus YLR320W, strain mms22, hits give low values 1.01 | S. cerevisiae deletion strains, locus YLR330W, strain CHS5, hits give low values 1.03 | S. cerevisiae deletion strains, locus YLR342W, strain FKS1 (second series), hits give low values 1.02 | S. cerevisiae deletion strains, locus YLR342W, strain FKS1, hits give low values 1.01 | S. cerevisiae deletion strains, locus YLR357W, strain rsc2, hits give low values 1.07 | S. cerevisiae deletion strains, locus YLR370C, strain arc18, hits give low values 1.01 | S. cerevisiae deletion strains, locus YLR384C, strain iki3, hits give low values 0.981 | S. cerevisiae deletion strains, locus YLR418C, strain cdc73, hits give low values 1.07 | S. cerevisiae deletion strains, locus YML016C, strain PPZ1, hits give low values 1.01 | S. cerevisiae deletion strains, locus YML032C, strain rad52, hits give low values 1.02 | S. cerevisiae deletion strains, locus YML120C, strain ndi1, hits give low values 1 | S. cerevisiae deletion strains, locus YML124C, strain tub3, hits give low values 1 | S. cerevisiae deletion strains, locus YMR058W, strain fet3, hits give low values 1 | S. cerevisiae deletion strains, locus YMR078C, strain ctf18, hits give low values 0.991 | S. cerevisiae deletion strains, locus YMR125W, strain sto1, hits give low values 1.01 | S. cerevisiae deletion strains, locus YMR129W, hits give low values 0.997 | S. cerevisiae deletion strains, locus YMR205C, strain PFK2, hits give low values 1.02 | S. cerevisiae deletion strains, locus YMR223W, strain ubp8, hits give low values 1.08 | S. cerevisiae deletion strains, locus YMR231W, strain pep5, hits give low values 0.98 | S. cerevisiae deletion strains, locus YMR307W, strain GAS1, hits give low values 1.13 | S. cerevisiae deletion strains, locus YNL067W, strain RPL9B, hits give low values 1.01 | S. cerevisiae deletion strains, locus YNL071W, strain lat1, hits give low values 1.01 | S. cerevisiae deletion strains, locus YNL183C, strain NPR1, hits give low values 0.998 | S. cerevisiae deletion strains, locus YNL209W, strain ssb2, hits give low values 1.01 | S. cerevisiae deletion strains, locus YNL233W, strain BNI4, hits give low values 1.05 | S. cerevisiae deletion strains, locus YNL248C, strain rpa49, hits give low values 1.01 | S. cerevisiae deletion strains, locus YNL250W, strain rad50, hits give low values 1 | S. cerevisiae deletion strains, locus YNL271C, strain bni1, hits give low values 0.994 | S. cerevisiae deletion strains, locus YNL298W, strain CLA4, hits give low values 1 | S. cerevisiae deletion strains, locus YNL307C, strain MCK1, hits give low values 1 | S. cerevisiae deletion strains, locus YNL322C, strain KRE1 (second series), hits give low values 0.998 | S. cerevisiae deletion strains, locus YNR049C, strain mso1, hits give low values 1.01 | S. cerevisiae deletion strains, locus YNR052C, strain pop2, hits give low values 1.02 | S. cerevisiae deletion strains, locus YOL006C, strain TOP1, hits give low values 1.08 | S. cerevisiae deletion strains, locus YOL147C, strain pex11, hits give low values 1.01 | S. cerevisiae deletion strains, locus YOR001W, strain rrp6, hits give low values 1 | S. cerevisiae deletion strains, locus YOR061W, strain CKA2, hits give low values 1.01 | S. cerevisiae deletion strains, locus YOR069W, strain VPS5, hits give low values 1.01 | S. cerevisiae deletion strains, locus YOR070C, strain gyp1, hits give low values 1.03 | S. cerevisiae deletion strains, locus YOR080W, strain dia2, hits give low values 1.09 | S. cerevisiae deletion strains, locus YOR083W, strain WHI5, hits give low values 1.01 | S. cerevisiae deletion strains, locus YOR106W, strain vam3, hits give low values 1.02 | S. cerevisiae deletion strains, locus YOR136W, strain idh2, hits give low values 1.06 | S. cerevisiae deletion strains, locus YOR144C, strain elg1, hits give low values 0.997 | S. cerevisiae deletion strains, locus YOR184W, strain ser1, hits give low values 1.05 | S. cerevisiae deletion strains, locus YOR231W, strain MKK1, hits give low values 1.02 | S. cerevisiae deletion strains, locus YOR265W, strain rbl2, hits give low values 1.01 | S. cerevisiae deletion strains, locus YOR270C, strain vph1, hits give low values 1.05 | S. cerevisiae deletion strains, locus YOR290C, strain snf2, hits give low values 1 | S. cerevisiae deletion strains, locus YOR316C, strain cot1, hits give low values 1.03 | S. cerevisiae deletion strains, locus YPL051W, strain arl3, hits give low values 1.02 | S. cerevisiae deletion strains, locus YPL055C, strain LGE1, hits give low values 1.06 | S. cerevisiae deletion strains, locus YPL078C, strain atp4, hits give low values 1.02 | S. cerevisiae deletion strains, locus YPL106C, strain sse1, hits give low values 1.03 | S. cerevisiae deletion strains, locus YPL240C, strain hsp82, hits give low values 1 | S. cerevisiae deletion strains, locus YPL256C, strain CLN2, hits give low values 1.06 | S. cerevisiae deletion strains, locus YPR119W, strain clb2, hits give low values 0.986 | S. cerevisiae deletion strains, locus YPR141C, strain kar3, hits give low values 1 | S. cerevisiae deletion strains, locus YPR163C, strain tif3, hits give low values 1 | S. cerevisiae deletion strains, locus YPR167C, strain met16, hits give low values 1.05 | S. cerevisiae deletion strains, strain wtn01, hits give low values 1 | S. cerevisiae strains, strain wild type, hits give low values 1.02
active: S. cerevisiae deletion strains, locus YKL009W, strain mrt4, hits give low values 1.26 [resistant] | S. cerevisiae deletion strains, locus YLR371W, strain rom2, hits give low values 1.29 [resistant] | S. cerevisiae deletion strains, locus YOL012C, strain htz1 2.58 [resistant]
